# D1 antag: Antagonist of Human D 1 Dopamine Receptor: qHTS; D(1A) dopamine receptor (Homo sapiens), P21728; HEK293 TREx D1 cells, calcium flux, dopamine EC80; stronger effect = lower value; activity change, negative = inhibition, % at 10 µM; 360,000 compounds, 3.2% hits; AID 504652, 2011; in the data active means activity change below about -30%; further: on the % scale 0 is the no-effect control and ±100 the full control effect
#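 Kinetic fluorescence of a calcium dye serves as the read-out. D1-expressing Hek293 Trex cells, induced overnight at 30 C, are exposed to compound for 180 s before an EC80 dopamine addition, then read 180 s further.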
# D1 PAM: Potentiators of Human D1 Dopamine Receptor: qHTS. D(1A) dopamine receptor (Homo sapiens), P21728. HEK293 TREx D1 cells, calcium flux, dopamine EC20 potentiation. 360,000 compounds, 0.036% hits. potentiation, % at 10 µM. AID 504651, 2011; in the data active means potentiation above about 30%; further: 0% is about no effect
# DRD3 antagonist: qHTS of D3 Dopamine Receptor Antagonist: qHTS | D3R cells, DiscoveRx beta-arrestin luminescence, antagonist mode; stronger effect = lower value | max response, negative = inhibition, % | 360,000 compounds, 2.5% hits; in the data active means max response below about -50%; inconclusive means no clear call, values can overlap the other calls; further: on the % scale 0 is the no-effect control and ±100 the full control effect
# Target sequence (P35462 whole entry, looked up): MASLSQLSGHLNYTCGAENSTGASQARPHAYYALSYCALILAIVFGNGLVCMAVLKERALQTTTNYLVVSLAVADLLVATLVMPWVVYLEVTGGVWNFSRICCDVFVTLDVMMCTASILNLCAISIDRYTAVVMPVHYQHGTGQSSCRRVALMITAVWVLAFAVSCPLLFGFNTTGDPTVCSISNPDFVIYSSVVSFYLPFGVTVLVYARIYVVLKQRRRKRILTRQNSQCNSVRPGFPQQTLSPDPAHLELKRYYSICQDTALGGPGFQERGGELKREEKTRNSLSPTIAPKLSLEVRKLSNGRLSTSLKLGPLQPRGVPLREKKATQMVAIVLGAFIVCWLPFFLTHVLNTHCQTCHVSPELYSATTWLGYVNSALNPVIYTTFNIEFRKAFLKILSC
#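 Cells plated overnight at 1500 cells/well, then exposed to library compounds with dopamine controls for 90 minutes at 37 degrees C. DiscoveRx reagent added for 30–60 minutes at room temperature; luminescence read, quantitative HTS format.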
# D3 ag: qHTS of D3 Dopamine Receptor Agonist: qHTS; 410,000 compounds, 0.58% hits; max activation, %; D3R DiscoveRx beta-arrestin cells, luminescence, 90 min; AID 652048, 2013; in the data active means max activation above about 30%; further: 0% is about no effect
#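 Cells at 1500/well, incubated overnight, then treated with pinned compounds (dopamine as control) for 90 min at 37 degrees C. DiscoveRx reagent added for 30 - 60 minutes at room temperature; luminescence read.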
# D1 agonist: Allosteric Agonists of the Human D1 Dopamine Receptor: qHTS | D(1A) dopamine receptor (Homo sapiens), P21728 | HEK293 T-REx D1 cells, calcium flux, agonist mode | activation, % at 2 µM | 360,000 compounds, 1% hits | AID 504660, 2011; in the data active means activation above about 30%; further: 0% is about no effect
#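 Inducible HEK293 T-REx D1 cells, force-coupled to calcium signalling, were plated at 4000 cells/well with tetracycline and held overnight at 30 C. After no-wash calcium dye loading, compound-evoked calcium rise over 180 s flagged agonists.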
# An asterisk follows results filed as active; ? = inconclusive; . = no result shown; ! = not confirmed by another sample. Compounds with a hit are over-represented: about 6% of the library has one in this group of screens.
SMILES,D1 antag,D1 PAM,DRD3 antagonist,D3 ag,D1 agonist
Cc1cc(NC(=O)c2cccnc2)cc(-c2nc3cc(Cl)ccc3o2)c1O,-9.3,-3.3,.,-9.6,0.4
O=c1ccc2cc(S(=O)(=O)N3CCN(c4ccccc4F)CC3)ccc2[nH]1,-34.4*,-9.7,17.6,1.5,12.4
CCc1[nH]nc2c1C(c1ccsc1)C(C#N)=C(N)O2 (centres undefined),-14.0,-1.3,-11.1,-0.6,-1.0
COc1ccc2cc(C(=O)NCc3ccccc3CN3CCCC3)ccc2c1,-64.2*,-15.2,-3.2,-25.2,2.5
COc1cc(NS(=O)(=O)c2ccc(NC(=S)NC(=O)CC(C)C)cc2)nc(OC)n1,-24.1,-5.0,-85.4*,-8.2,-0.9
CC(C)NS(=O)(=O)c1ccc(NC(=O)C(C)Oc2ccc(C(=O)c3ccccc3)cc2)cc1 (centres undefined),-15.8,2.7,-54.3*,-12.7,136.0*
Cc1ccc(CNC(=O)C2CCCN(c3ncnc4onc(-c5ccc(F)cc5)c34)C2)cc1 (centres undefined),7.7,-2.2,.,2.5,2.2
CCOC(=O)Cc1csc(NC(=O)Nc2cccc(OC)c2)n1,-33.2*,-3.6,23.2,-5.7,14.1
O=C(NCCN1CCC(n2c(=O)[nH]c3ccccc32)CC1)c1ccc(Cl)c(Cl)c1,.,.,-85.1*,-15.1,.
OC[C@H]1O[C@@H](O[C@@H]2[C@@H](CO)O[C@@](O)(CO)[C@H]2O)[C@H](O)[C@@H](O)[C@H]1O,-35.8*,-6.5,9.5,6.4,-0.6
Cc1ccc2cc(CN(CCN3CCOCC3)C(=O)NCc3ccccc3)c(=O)[nH]c2c1C,-26.8,2.5,-8.8,2.7,0.6
CC(C)n1cc(/C=C/c2cc[n+](C)cc2)c2ccccc21,-0.2,2.5,6.5,-6.4,88.4*
COc1ccc(C2c3c(-c4ccccc4)n[nH]c3C(=O)N2c2ccc(C(=O)O)cc2)c(OC)c1 (centres undefined),-34.6*,-3.3,.,6.8,-1.3
COc1cccc(CNC(=O)CSC2=Nc3ccccc3N=C(c3ccc(F)cc3)C2)c1,8.7,-0.8,.,-8.7,8.8
CN1CCN(C(c2ccc(Br)cc2)c2cc(Cl)c3cccnc3c2O)CC1 (centres undefined),5.2,-7.0,-76.4*,-9.1,17.6
Cc1nc2c(C(=O)NCc3ccccc3Cl)cnn2c(C)c1Cc1c(F)cccc1Cl,7.7,0.9,.,6.2,6.8
O=C(C1CCC1)N1CCc2cc(S(=O)(=O)NCc3ccc(F)cc3)ccc21,-6.7,-1.0,.,1.9,4.2
CCCSc1nnc(N2C(=O)C(O)=C(C(=O)c3ccco3)C2c2ccccc2F)s1 (centres undefined),-15.0,-4.3,0.0,6.0,96.5*
O=S(=O)(c1ccc2ccccc2c1)n1nc(-c2ccco2)nc1NCc1cccc(Cl)c1,-41.6*,-2.1,.,3.8,11.1
CCOc1ccc(-n2cc(-c3ccccc3)c3c(NCCc4ccccc4)ncnc32)cc1,8.4,-3.0,.,8.6,1.2
CN1CCc2c(sc(/N=C/c3cc(C(C)(C)C)ccc3O)c2C#N)C1,-3.5,-8.2,-54.1*,10.6,1.4
COc1cc(NS(=O)(=O)c2ccc(NC(=S)NC(=O)C3CCCC3)cc2)nc(OC)n1,-34.9*,-11.9,-24.0,-29.9,1.4
Cc1ccc2c(Sc3ccc(Cl)cc3)c(C(=O)N3CCC(C)CC3)[nH]c2c1,-24.0,0.8,.,-1.6,2.9
Cc1nn(S(=O)(=O)c2ccc(C(C)C)cc2)c(C)c1S(=O)(=O)N1CCCCCC1,0.9,-0.5,.,4.4,1.8
Cc1ccc(C)c(N2CCN(CCCNC(=O)C3COc4ccccc4C3)CC2)c1 (centres undefined),-26.1,-0.1,.,-17.1,63.3*
SMILES,D1 antag,D1 PAM,DRD3 antagonist,D3 ag,D1 agonist
O=C(COC(=O)COc1ccccc1[N+](=O)[O-])Nc1ccccc1Br,-43.2*,4.0,13.3,-3.8,4.7
O=C(COc1ccccc1)Nc1ccc2nc(SCCOc3ccccc3)sc2c1,-30.6*,3.4,.,-7.4,6.8
COc1ccccc1NS(=O)(=O)c1ccc2c(c1)NC(=O)C(C)S2 (centres undefined),0.9,-3.9,-0.6,0.7,31.5*
Cc1cc(C)cc(N2C(=O)CSC23C(=O)N(CC(=O)NCCc2ccccc2)c2ccccc23)c1 (centres undefined),-1.2,5.8,.,3.3,2.8
CCOC(=O)C1(CCOc2ccccc2)CCN(Cc2ccc(C(=O)OC)cc2)CC1,-12.0,-3.8,-59.8*,-26.7,6.6
Cc1ccc(Cl)cc1N1CCN(S(=O)(=O)c2ccc3[nH]c(=O)c(=O)[nH]c3c2)CC1,-6.8,-2.1,-18.9,-8.0,25.2
Cc1ccc(S(=O)(=O)n2nc(OC(=O)c3cccs3)cc2N)cc1,4.4,-10.4,?,-1.3,21.6
CCCCNC(=S)NC(=O)c1ccccc1Br,-32.8*,-3.9,1.2,3.3,0.6
CCOc1ccc(-c2oc3cc(Cl)ccc3c(=O)c2O)cc1OC,20.3,-1.1,.,-1.5,95.8*
CCC[C@@H](CN1CCC[C@H]1CN1C(N)=NC[C@@H]1Cc1ccccc1)N1C[C@@H]([C@H](C)CC)N(CCc2ccc(Cl)c(Cl)c2)C1=N,.,.,-63.6*,-47.4,.
O=S(=O)(c1ccccc1)N1CCN(S(=O)(=O)c2ccc3c(c2)OCCO3)CC1,14.2,-5.9,.,.,5.9
COc1ccccc1NC(=S)NC1CCCCCCCCCCC1,0.2,-2.7,-79.4*,-8.0,1.8
CCOC(=O)c1scc(-c2ccc(C)cc2)c1S(=O)(=O)Nc1cc(Cl)ccc1OC,-3.1,-5.5,.,-15.7,23.7
CCc1ccc(CN2CCc3nc(Nc4ccc5c(c4)OCCO5)ncc3C2)cc1,-66.0*,0.5,.,-12.1,0.8
CCCSCCCNC(=O)C1CCCN(c2nn3cc(-c4ccc(OC)cc4)nc3s2)C1 (centres undefined),-8.3,-1.1,.,0.8,0.5
CNS(=O)(=O)c1cn(CC(=O)N2CCN(c3cc(C)ccc3C)CC2)cc1S(=O)(=O)NC,-19.8,-2.1,.,-11.6,3.8
Cn1cccc1/C=N\NC(=O)C1COc2ccccc2O1 (centres undefined),-38.3*,-9.5,0.7,-3.9,1.0
COc1ccc(-n2c(-c3ccco3)nc3c(cnn3-c3ccc(C)cc3)c2=O)cc1,-1.8,-3.2,12.9,4.6,5.1
CCOCCCn1c(SCC(=O)Nc2ccccc2Cl)nc2c(oc3ccccc32)c1=O,-12.0,-5.2,.,4.1,-0.7

# Assay outcomes: PubChem, National Center for Advancing Translational Sciences (NCATS)
